Like-named read-outs stand apart in the source and are kept apart here.
Key:
Design in all cases: species or system human, MV4-11 + K-562 + COLO205 + SK-N-BE2 + OVCAR-8
ACVR2B = settings: read-out: apparent Kd, compound concentrations: 100 nM and 1000 nM (sheet 'Samples'), n = 1
DJA1 = system: T1, DJA1; settings: read-out: apparent Kd; compound concentrations: 100 nM and 1000 nM (sheet 'Samples'), CATDS: 0.27071673816178898; n = 1
T1 construct: gene DNAJA1

PIK3CD = settings: read-out: apparent Kd; compound concentrations: 100 nM and 1000 nM (sheet 'Samples'), CATDS: 0.64872041714686801; n = 1
FLT3 = settings: read-out: apparent Kd; compound concentrations: 100 nM and 1000 nM (sheet 'Samples'), CATDS: 0.189547770315381; n = 1
FLT4 = settings: read-out: apparent Kd; compound concentrations: 100 nM and 1000 nM (sheet 'Samples'), CATDS: 0.63854178875025103; n = 1
PDGFRB = settings: read-out: apparent Kd; compound concentrations: 100 nM and 1000 nM (sheet 'Samples'), CATDS: 0.185767501667575; n = 1
ACVR1B = settings: read-out: apparent Kd; compound concentrations:100 nM and 1000 nM (sheet 'Samples'); n = 1
NQO2 = settings: read-out: apparent Kd; compound concentrations:100 nM and 1000 nM (sheet 'Samples'); n = 1
PIP4K2C = settings: read-out: apparent Kd, n = 1
TGFBR1 = settings: read-out: apparent Kd; compound concentrations:100 nM and 1000 nM (sheet 'Samples'); n = 1
ADCK1 = settings: read-out: apparent Kd; compound concentrations: 100 nM and 1000 nM (sheet 'Samples'), CATDS: 3.00594248157054E-2; n = 1
ADRBK1 = settings: read-out: apparent Kd; compound concentrations: 100 nM and 1000 nM (sheet 'Samples'), CATDS: 2.4838233603700199E-2; n = 1
AKT1 = settings: read-out: apparent Kd; compound concentrations: 100 nM and 1000 nM (sheet 'Samples'), CATDS: 2.84891592844819E-2; n = 1
AKT2 = settings: read-out: apparent Kd; compound concentrations: 100 nM and 1000 nM (sheet 'Samples'), CATDS: 2.9280872528565802E-2; n = 1
CDK16 = settings: read-out: apparent Kd; compound concentrations: 100 nM and 1000 nM (sheet 'Samples'), CATDS: 6.3577465529015803E-2; n = 1
CDK17 = settings: read-out: apparent Kd; compound concentrations: 100 nM and 1000 nM (sheet 'Samples'), CATDS: 3.37360280865171E-2; n = 1
CDK1 = settings: read-out: apparent Kd; compound concentrations: 100 nM and 1000 nM (sheet 'Samples'), CATDS: 2.7245131481605699E-2; n = 1
CDK2 = settings: read-out: apparent Kd; compound concentrations: 100 nM and 1000 nM (sheet 'Samples'), CATDS: 4.36970242470427E-2; n = 1
CDK6 = settings: read-out: apparent Kd; compound concentrations: 100 nM and 1000 nM (sheet 'Samples'), CATDS: 3.4671115454836803E-2; n = 1
CDK9 = settings: read-out: apparent Kd; compound concentrations: 100 nM and 1000 nM (sheet 'Samples'), CATDS: 2.7346087342078398E-2; n = 1
CDKL5 = settings: read-out: apparent Kd; compound concentrations: 100 nM and 1000 nM (sheet 'Samples'), CATDS: 8.0435969039111696E-2; n = 1
CLK1 = settings: read-out: apparent Kd; compound concentrations: 100 nM and 1000 nM (sheet 'Samples'), CATDS: 3.0051387692213001E-2; n = 1
CLK2 = settings: read-out: apparent Kd; compound concentrations: 100 nM and 1000 nM (sheet 'Samples'), CATDS: 4.01054923107644E-2; n = 1
CLK4 = settings: read-out: apparent Kd; compound concentrations: 100 nM and 1000 nM (sheet 'Samples'), CATDS: 3.8689764998843801E-2; n = 1
DYRK1A = settings: read-out: apparent Kd; compound concentrations: 100 nM and 1000 nM (sheet 'Samples'), CATDS: 7.8363262326560101E-2; n = 1
GSK3A = settings: read-out: apparent Kd; compound concentrations: 100 nM and 1000 nM (sheet 'Samples'), CATDS: 0.62281927903821299; n = 1
GSK3B = settings: read-out: apparent Kd; compound concentrations: 100 nM and 1000 nM (sheet 'Samples'), CATDS: 0.401572679379325; n = 1
ICK = settings: read-out: apparent Kd; compound concentrations: 100 nM and 1000 nM (sheet 'Samples'), CATDS: 0.15504301579156199; n = 1
MAP2K1 = settings: read-out: apparent Kd; compound concentrations: 100 nM and 1000 nM (sheet 'Samples'), CATDS: 2.5511986591555801E-2; n = 1
MAP2K2 = settings: read-out: apparent Kd; compound concentrations: 100 nM and 1000 nM (sheet 'Samples'), CATDS: 2.5311950645342699E-2; n = 1
MAPK7 = settings: read-out: apparent Kd; compound concentrations: 100 nM and 1000 nM (sheet 'Samples'), CATDS: 2.4862770710026599E-2; n = 1
NQO1 = settings: read-out: apparent Kd; compound concentrations: 100 nM and 1000 nM (sheet 'Samples'), CATDS: 3.3718961414702597E-2; n = 1
PIM1 = settings: read-out: apparent Kd; compound concentrations: 100 nM and 1000 nM (sheet 'Samples'), CATDS: 3.8297140879790803E-2; n = 1
PIM2 = settings: read-out: apparent Kd; compound concentrations: 100 nM and 1000 nM (sheet 'Samples'), CATDS: 4.1089094062549299E-2; n = 1
PRKACG = settings: read-out: apparent Kd; compound concentrations: 100 nM and 1000 nM (sheet 'Samples'), CATDS: 4.2614442075595102E-2; n = 1
PYGL = settings: read-out: apparent Kd; compound concentrations: 100 nM and 1000 nM (sheet 'Samples'), CATDS: 2.55419672432197E-2; n = 1
RIOK2 = settings: read-out: apparent Kd; compound concentrations: 100 nM and 1000 nM (sheet 'Samples'), CATDS: 2.90661770930771E-2; n = 1

In the case of Fc1cc(Cl)ccc1Nc1ccnc2cc(I)ccc12 [GW551191X], the potency estimated from few doses (ACVR2B; CATDS: 0.26563205076169) is reported as 1340 nM, the potency estimated from few doses (DJA1) is reported as 1260 nM and the potency estimated from few doses (PIK3CD) is reported as 203 nM.

CC(=O)Nc1ccc(COc2ccc(Nc3ccnc4cc(-c5ccccn5)ccc34)cc2)cc1.Cl [GW440148A] showed a potency estimated from few doses (ACVR2B; CATDS: 0.26489055890019297) of 482 nM, a potency estimated from few doses (FLT3) of 1250 nM and a potency estimated from few doses (FLT4) of 88.5 nM. For the same compound, the potency estimated from few doses (PDGFRB) was 1340 nM.

Work on O=C(c1ccc(-c2cc(-c3c[nH]nc3-c3ccccn3)ccn2)cc1)N1CCCC1 [GW792479X] yielded a potency estimated from few doses (ACVR1B) of 270 nM, a potency estimated from few doses (NQO2) of 1390 nM and a potency estimated from few doses (PIP4K2C; compound concentrations:100 nM and 1000 nM (sheet 'Samples')) of 1650 nM. For the same compound, the potency estimated from few doses (TGFBR1) was 118 nM.

Compound Cl.NC(=O)c1cccc(Nc2nccc(Nc3cccc(F)c3)n2)c1 [GW759710A] has a potency estimated from few doses (ACVR2B; CATDS: 0.70743681093709798) of 450 nM and a potency estimated from few doses (PIP4K2C; compound concentrations: 100 nM and 1000 nM (sheet 'Samples'), CATDS: 0.38663089306687698) of 1730 nM.

O=C(Nc1n[nH]c2nnc(-c3cccnc3)cc12)C1CC1.O=C(O)C(F)(F)F [SB-675259-M] was tested, and the potency estimated from few doses (ADCK1) was 1030 nM, the potency estimated from few doses (ADRBK1) was 2130 nM and the potency estimated from few doses (AKT1) was 1240 nM. The potency estimated from few doses (AKT2) was 1130 nM, the potency estimated from few doses (CDK16) was 151 nM and the potency estimated from few doses (CDK17) was 726 nM. The potency estimated from few doses (CDK1) was 1460 nM, the potency estimated from few doses (CDK2) was 366 nM and the potency estimated from few doses (CDK6) was 671 nM. For the same compound, the potency estimated from few doses (CDK9) was 1440 nM, the potency estimated from few doses (CDKL5) was 87 nM and the potency estimated from few doses (CLK1) was 1030 nM. For the same compound, the potency estimated from few doses (CLK2) was 454 nM, the potency estimated from few doses (CLK4) was 498 nM and the potency estimated from few doses (DYRK1A) was 92.6 nM. The potency estimated from few doses (GSK3A) was 0.113 nM, the potency estimated from few doses (GSK3B) was 0.279 nM and the potency estimated from few doses (ICK) was 14.7 nM. For the same compound, the potency estimated from few doses (MAP2K1) was 1890 nM, the potency estimated from few doses (MAP2K2) was 1960 nM and the potency estimated from few doses (MAPK7) was 2120 nM. The potency estimated from few doses (NQO1) was 727 nM, the potency estimated from few doses (PIM1) was 512 nM and the potency estimated from few doses (PIM2) was 426 nM. For the same compound, the potency estimated from few doses (PRKACG) was 389 nM, the potency estimated from few doses (PYGL) was 1880 nM and the potency estimated from few doses (RIOK2) was 1160 nM.
